Assay [1] can be described thus: rapamycin-like changes in RPL19A-GFP expression – cell-based, S. cerevisiae, multiplex flow cytometry, primary screen (AID 1862; in the data active means percent of DMSO control GFP below about 86%;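 further: lower values mimic rapamycin by blocking the RPL19A rise seen in DMSO cells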). The note with it: S. cerevisiae RPL19A-GFP strain, flow cytometry fluorescence, 3 h; at 10 µM; stronger effect = lower value.
A short description of assay [2]: TOR pathway GLN3 branch reporter MEP2-GFP changes – S. cerevisiae, multiplex flow cytometry, primary screen (AID 1867;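 active means GFP response, as percent of the DMSO control, above the screen-wide mean plus 3 SD, about 139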;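 further: median GFP channel fluorescence of barcode-gated MEP2-GFP cells measured by flow cytometry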). The note with it: S. cerevisiae MEP2-GFP strain, 3 h, at 10 µM, stronger effect = higher value, 100% means same as DMSO wells. (A flow cytometer gives signals particle by particle.)
The nature of assay [3]: TOR pathway RTG branch CIT2 reporter changes – S. cerevisiae, GFP fusion, multiplex flow cytometry, primary screen (AID 1870;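 active means percent response above a set limit, the screen-wide mean plus 3 SD, cut at about 130% in these data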;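 further: barcoded CIT2-GFP strain pooled with four other GFP strains with rapamycin as positive control; median GFP fluorescence per well over plate mean of DMSO wells so 100% = DMSO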). The note with it: S. cerevisiae CIT2-GFP expression, 3 h, at 10 µM, stronger effect = higher value.
Assay [4] is described as follows: TOR pathway LAP4-GFP level changes – S. cerevisiae, multiplex flow cytometry, primary screen (AID 1873;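 active means GFP signal, as percent of the solvent control, above the screen mean plus 3 SD, about 149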). The note with it: S. cerevisiae LAP4-GFP expression, 3 h, at 10 µM, stronger effect = higher value.
Assay [5] can be described thus: yeast AGP1-GFP level changes, GLN3 branch – cell-based, multiplex flow cytometry, S. cerevisiae, primary screen (AID 1887;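 active means GFP signal above the screen-wide mean plus 3 SD, that is over about 124.5% of the solvent control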;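 further: AGP1-GFP fusion strain of S. cerevisiae within a five-strain barcoded multiplex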). The note with it: 3 h, at 10 µM, stronger effect = higher value.
A short description of assay [6]: reduced mouse 2C T cell binding to pMHC/ICAM-1 vesicles – MLPCN validation set, flow cytometry, LFA-1/ICAM-1 modulator project, pilot screen (AID 2523;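 active means response below a set limit, under 55% cells CD8-positive and vesicle-bound, and CD8 cells' 90th-percentile brightness under 279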;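 on vesicle binding response: mean PE anti-B7-1 fluorescence of CD8+ cells relative to row control; 100% = QL9-loaded vesicles with DMSO vehicle in the same plate row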). The note with it: 2C mouse CD8+ T cells, at 7 µM, stronger effect = lower value; double positive events: measured here: CD8+/vesicle+ event percentage.
Assay [7] has as its target Integrin beta-1 (Homo sapiens) + Integrin alpha-4 (Homo sapiens) (UniProt P13612+P05556). In words: alpha4beta1 integrin LIBS antibody binding reduction – U937 cells, HUTS-21 mAb, flow cytometry, validation set, VLA-4 allosteric modulator project, pilot screen (AID 2674;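 active means inhibition above 50%, about 3 SD of the validation set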;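 further: antibody binding induced by the VLA-4 ligand LDV present at three times its Kd; 0% = LDV ligand with antibody and no compound and 100% = antibody without LDV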). The note with it: HUTS-21 LIBS mAb binding, at 6.7 µM, stronger effect = higher value, binding induced by LDV ligand.

Assay [8] in a line: calorie-restriction mimetic ROS inhibitors, yeast – validation compound set, pilot screen (AID 2706;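 active means superoxide response below 65% of plate, a cut near 3 SD across the whole screen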;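 further: yeast exposed to compound for one week at 30 degrees C before staining; 100% = mean of all compound wells on the same plate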). The note with it: S. cerevisiae aging, superoxide DHE fluorescence; at 10 µM; stronger effect = lower value.
Assay [9] deals with Beta-adrenergic receptor kinase 1 (Homo sapiens) (UniProt P25098). In words: GRK2 binders displacing RNA aptamer, biochemical, validation, human GRK2, bead flow cytometry (AID 488806;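 active means aptamer binding inhibition above 30%, about 3 SD of noise from non-fluorescent compounds; inactive means inhibition at or below 30%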). The note with it: bead-bound GRK2, FAM-aptamer displacement, at 10 µM, stronger effect = higher value.
Sequence of Beta-adrenergic receptor kinase 1 (Homo sapiens) (P25098 whole entry, looked up): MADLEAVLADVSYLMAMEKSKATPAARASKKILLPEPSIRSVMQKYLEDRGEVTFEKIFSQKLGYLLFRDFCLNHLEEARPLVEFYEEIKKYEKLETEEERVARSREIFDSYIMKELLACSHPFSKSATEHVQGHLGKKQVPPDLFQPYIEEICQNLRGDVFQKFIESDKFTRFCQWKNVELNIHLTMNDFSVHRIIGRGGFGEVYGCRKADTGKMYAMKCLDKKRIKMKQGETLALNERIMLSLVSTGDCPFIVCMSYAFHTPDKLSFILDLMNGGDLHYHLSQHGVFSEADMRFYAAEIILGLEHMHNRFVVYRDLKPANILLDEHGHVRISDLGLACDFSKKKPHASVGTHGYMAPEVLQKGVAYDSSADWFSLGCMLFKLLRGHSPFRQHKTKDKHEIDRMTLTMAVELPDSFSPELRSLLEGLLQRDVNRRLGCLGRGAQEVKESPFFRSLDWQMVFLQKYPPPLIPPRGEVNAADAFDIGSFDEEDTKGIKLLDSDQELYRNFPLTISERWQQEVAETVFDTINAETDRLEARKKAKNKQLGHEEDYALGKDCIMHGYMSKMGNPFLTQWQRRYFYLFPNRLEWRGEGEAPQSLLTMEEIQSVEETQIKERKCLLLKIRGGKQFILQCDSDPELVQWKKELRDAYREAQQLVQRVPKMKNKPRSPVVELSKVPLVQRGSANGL
The target in assay [10] is Beta-2 adrenergic receptor (Homo sapiens) (UniProt P07550). Kind of assay: agonist-induced loss of surface beta2AR – cell-based, FAP fluorogen, flow cytometry, validation set, pilot screen (AID 504459;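 active means percent response above 42, roughly 3 SD of non-fluorescent test compounds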;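 further: agonist-driven loss of surface beta2AR via internalization measured by FAP dye flow cytometry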). The note with it: Am2.2-beta2AR cells, at 10 µM, stronger effect = higher value.
Sequence of Beta-2 adrenergic receptor (Homo sapiens) (P07550 whole entry, looked up): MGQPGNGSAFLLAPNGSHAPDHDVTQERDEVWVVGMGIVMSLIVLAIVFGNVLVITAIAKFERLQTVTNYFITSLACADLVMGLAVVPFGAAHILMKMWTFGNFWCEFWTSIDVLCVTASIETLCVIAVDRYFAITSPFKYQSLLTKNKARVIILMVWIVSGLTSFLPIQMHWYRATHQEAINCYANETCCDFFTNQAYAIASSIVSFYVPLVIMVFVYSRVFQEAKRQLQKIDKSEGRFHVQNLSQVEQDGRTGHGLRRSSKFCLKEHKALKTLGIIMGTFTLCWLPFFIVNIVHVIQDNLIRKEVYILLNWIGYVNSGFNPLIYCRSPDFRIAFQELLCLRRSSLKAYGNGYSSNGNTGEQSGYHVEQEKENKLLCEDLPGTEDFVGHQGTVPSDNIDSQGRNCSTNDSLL
Assay [11] addresses AP-2 complex subunit beta (Homo sapiens) (UniProt P63010). In words: beta-arrestin/AP2 interaction blockers – biochemical, validation set, GST-AP2 beads, flow cytometry, pilot screen (AID 504541;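 active means inhibition above 54%, about 3 SD of non-fluorescent compounds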;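 further: AP2 carries R879A mutation and is captured from E. coli lysate; bead-bound FITC arrestin peptide fluorescence measuring arrestin peptide binding to AP2; 0% = DMSO wells and 100% = excess unlabeled arrestin peptide control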). The note with it: FITC arrestin peptide, at 10 µM, stronger effect = higher value, AP2 beta2 appendage fragment, R879A mutant.
A short description of assay [12]: cytosolic pH regulators acting via V-ATPase – S. cerevisiae, pHLuorin, HTS validation (AID 504600; in the data active means response above about 15%;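 further: plate controls were DMSO for no effect and reference compound for full effect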). The note with it: V-ATPase proton transport, at 10 µM, stronger effect = higher value.
Assay [13] relates to anti-desmoglein-3 scFv antibody binding to human DSG3. In words: blockers of pathogenic pemphigus antibody–desmoglein-3 binding – biochemical, validation compound set, bead-based, flow cytometry, pilot screen (AID 588368;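 active means binding below the plate cutoff, the plate median minus 3 SD, with a reading above zero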;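 further: signal is the median channel fluorescence of bead-bound GFP antibody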). The note with it: Protein G beads, DSG3-Fc, scFv-GFP binding, at 10 µM, stronger effect = lower value.
Assay [14] in a line: Nile Red efflux blockade in pump-expressing yeast – validation compound set, multiplex, phenotypic, pilot screen (AID 588506;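 active means efflux inhibition above 0.42, the validation set average plus 4 SD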;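 further: Nile Red retained in cells so higher fluorescence means more efflux inhibition; 0 = negative control wells and 1 = enniatin B 25 µM full block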). The note with it: S. cerevisiae pump-expressing triplex, Nile Red efflux flow cytometry; at 10 µM; stronger effect = higher value; the pumps come from Candida albicans.
Assay [15] addresses ATP-binding cassette sub-family B member 6 (Homo sapiens) (UniProt Q9NP58). Kind of assay: blockers of ABCB6-driven porphyrin uptake – K562-ABCB6 cells, flow cytometry, validation set, pilot screen (AID 588550).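 Further: 0% = DMSO wells and 100% = benzethonium chloride 70 µM positive control.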 The note with it: K562-ABCB6 porphyrin accumulation, 1 h, at 10 µM, stronger effect = higher value.
Assay [16] can be described thus: AML differentiation inducers, ER-HoxA9 marrow cells – cell-based, GFP/MAC1 double positive, flow cytometry, validation set, primary screen (AID 588685;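 active means differentiation response of at least 50%, scaled between solvent and reference control, from cells with both markers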;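 further: compound exposure lasts four days before antibody staining and flow analysis; 0% = DMSO wells and 100% = 5 µM fulvestrant positive control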). The note with it: stronger effect = higher value, normalized: vehicle 0, fulvestrant 100.

We go through 7 compounds from PubChem BioAssay.

Records with an inconclusive call do not appear. Active and inactive are the calls of the source.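 How the source made its calls, unless noted: active means inhibition above the screen-wide mean plus 3 SD, about 51%; inactive means the rest.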

A word on the inhibition: it is the drop in the measured response relative to a control, in per cent.

Sequence of Integrin beta-1 (Homo sapiens) + Integrin alpha-4 (Homo sapiens) (P05556 whole entry, looked up): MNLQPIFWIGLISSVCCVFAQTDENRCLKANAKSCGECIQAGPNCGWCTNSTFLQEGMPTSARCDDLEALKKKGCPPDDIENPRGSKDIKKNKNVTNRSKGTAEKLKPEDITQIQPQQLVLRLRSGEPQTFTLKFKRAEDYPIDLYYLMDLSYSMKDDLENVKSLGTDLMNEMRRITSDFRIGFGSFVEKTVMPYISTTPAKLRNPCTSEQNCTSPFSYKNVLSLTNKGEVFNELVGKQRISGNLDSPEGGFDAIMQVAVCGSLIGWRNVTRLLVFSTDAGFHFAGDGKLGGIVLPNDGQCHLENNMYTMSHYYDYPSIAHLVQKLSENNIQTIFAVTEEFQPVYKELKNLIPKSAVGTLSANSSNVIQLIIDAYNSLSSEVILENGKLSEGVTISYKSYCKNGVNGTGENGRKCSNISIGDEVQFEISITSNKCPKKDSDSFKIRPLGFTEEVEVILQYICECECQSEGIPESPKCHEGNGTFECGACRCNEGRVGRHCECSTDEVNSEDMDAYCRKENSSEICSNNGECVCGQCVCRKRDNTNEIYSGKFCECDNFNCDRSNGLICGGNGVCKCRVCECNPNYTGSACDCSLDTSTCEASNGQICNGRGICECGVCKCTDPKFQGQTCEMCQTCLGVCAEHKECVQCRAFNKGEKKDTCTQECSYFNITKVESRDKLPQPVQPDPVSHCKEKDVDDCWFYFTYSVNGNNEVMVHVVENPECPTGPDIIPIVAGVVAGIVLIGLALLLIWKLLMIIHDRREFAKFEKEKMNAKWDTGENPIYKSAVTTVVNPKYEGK
Sequence of Integrin beta-1 (Homo sapiens) + Integrin alpha-4 (Homo sapiens) (P13612 whole entry, looked up): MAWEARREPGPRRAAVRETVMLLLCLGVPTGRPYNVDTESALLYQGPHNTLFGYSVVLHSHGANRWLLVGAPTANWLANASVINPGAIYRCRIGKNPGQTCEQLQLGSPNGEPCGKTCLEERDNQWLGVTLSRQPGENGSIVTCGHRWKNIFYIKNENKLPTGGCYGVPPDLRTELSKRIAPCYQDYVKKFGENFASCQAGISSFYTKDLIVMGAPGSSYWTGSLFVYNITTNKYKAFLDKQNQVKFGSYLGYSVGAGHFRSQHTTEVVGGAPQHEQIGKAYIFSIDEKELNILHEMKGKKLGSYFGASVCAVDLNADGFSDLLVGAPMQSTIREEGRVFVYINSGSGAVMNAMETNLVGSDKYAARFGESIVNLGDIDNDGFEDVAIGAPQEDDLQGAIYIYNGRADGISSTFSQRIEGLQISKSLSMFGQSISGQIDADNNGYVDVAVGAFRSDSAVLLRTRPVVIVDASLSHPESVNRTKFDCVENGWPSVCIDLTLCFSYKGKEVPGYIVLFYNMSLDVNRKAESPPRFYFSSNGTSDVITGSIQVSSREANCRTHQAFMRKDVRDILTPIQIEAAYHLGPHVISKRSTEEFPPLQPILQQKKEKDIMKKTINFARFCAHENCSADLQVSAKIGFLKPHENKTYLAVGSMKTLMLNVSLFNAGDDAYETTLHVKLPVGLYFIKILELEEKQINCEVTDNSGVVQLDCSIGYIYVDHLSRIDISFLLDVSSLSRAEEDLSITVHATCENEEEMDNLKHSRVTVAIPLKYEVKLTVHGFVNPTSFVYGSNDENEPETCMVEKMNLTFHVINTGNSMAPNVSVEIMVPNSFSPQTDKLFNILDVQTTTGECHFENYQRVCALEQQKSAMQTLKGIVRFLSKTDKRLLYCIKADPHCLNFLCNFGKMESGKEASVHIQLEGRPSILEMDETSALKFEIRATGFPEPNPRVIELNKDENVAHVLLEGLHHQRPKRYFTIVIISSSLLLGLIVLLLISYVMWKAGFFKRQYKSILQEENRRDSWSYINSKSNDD
Sequence of AP-2 complex subunit beta (Homo sapiens) (P63010 whole entry, looked up, the tested form may be a part, one chain of several): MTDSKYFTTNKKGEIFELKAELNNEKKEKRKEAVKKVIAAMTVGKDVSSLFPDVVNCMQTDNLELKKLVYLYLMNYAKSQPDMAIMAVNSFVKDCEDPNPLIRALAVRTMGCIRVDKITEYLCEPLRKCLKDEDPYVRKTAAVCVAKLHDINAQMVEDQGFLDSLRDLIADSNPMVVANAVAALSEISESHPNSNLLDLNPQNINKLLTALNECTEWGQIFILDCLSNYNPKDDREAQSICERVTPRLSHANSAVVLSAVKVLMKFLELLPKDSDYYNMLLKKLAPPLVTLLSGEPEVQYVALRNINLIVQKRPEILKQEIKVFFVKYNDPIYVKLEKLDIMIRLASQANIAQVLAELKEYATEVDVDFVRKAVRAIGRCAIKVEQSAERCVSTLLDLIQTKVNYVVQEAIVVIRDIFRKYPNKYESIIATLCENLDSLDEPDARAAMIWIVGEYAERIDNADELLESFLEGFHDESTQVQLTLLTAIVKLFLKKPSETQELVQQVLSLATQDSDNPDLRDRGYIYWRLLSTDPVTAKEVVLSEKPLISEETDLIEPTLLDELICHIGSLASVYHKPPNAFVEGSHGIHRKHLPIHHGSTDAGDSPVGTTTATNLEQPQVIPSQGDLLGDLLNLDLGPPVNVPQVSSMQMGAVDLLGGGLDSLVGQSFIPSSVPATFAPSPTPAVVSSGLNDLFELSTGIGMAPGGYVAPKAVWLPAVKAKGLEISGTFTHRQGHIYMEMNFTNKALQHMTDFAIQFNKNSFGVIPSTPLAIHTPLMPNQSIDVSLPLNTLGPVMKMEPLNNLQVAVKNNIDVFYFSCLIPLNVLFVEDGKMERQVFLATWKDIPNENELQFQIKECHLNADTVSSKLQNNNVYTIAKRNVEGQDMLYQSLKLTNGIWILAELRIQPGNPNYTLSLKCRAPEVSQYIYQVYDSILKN
Sequence of ATP-binding cassette sub-family B member 6 (Homo sapiens) (Q9NP58 whole entry, looked up): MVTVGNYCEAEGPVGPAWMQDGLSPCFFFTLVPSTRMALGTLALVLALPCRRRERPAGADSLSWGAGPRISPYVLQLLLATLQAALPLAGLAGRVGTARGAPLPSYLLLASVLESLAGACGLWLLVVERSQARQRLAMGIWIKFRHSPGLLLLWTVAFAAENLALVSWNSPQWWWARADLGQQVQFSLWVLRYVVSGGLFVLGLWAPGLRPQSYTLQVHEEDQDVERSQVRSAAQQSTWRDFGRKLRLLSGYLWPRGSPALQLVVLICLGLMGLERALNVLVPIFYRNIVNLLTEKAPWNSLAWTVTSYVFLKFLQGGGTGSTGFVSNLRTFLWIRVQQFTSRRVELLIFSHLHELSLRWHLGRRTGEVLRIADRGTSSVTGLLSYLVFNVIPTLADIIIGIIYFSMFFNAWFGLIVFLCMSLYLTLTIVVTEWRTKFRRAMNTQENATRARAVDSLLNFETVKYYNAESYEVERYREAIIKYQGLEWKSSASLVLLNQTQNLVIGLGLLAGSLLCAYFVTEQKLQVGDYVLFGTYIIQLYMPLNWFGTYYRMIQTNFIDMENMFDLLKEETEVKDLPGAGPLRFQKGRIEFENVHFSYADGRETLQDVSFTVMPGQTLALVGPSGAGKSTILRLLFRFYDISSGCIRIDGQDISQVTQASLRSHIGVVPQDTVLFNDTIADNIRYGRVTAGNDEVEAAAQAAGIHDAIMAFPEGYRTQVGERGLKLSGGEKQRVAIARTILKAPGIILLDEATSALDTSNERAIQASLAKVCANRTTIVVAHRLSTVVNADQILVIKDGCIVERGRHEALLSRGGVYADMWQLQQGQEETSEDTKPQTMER

In the case of `CCc1oc2ccccc2c1C(=O)c1cc(Br)c(O)c(Br)c1`, the percent of DMSO control GFP in [1] is 92.2% (inactive). Moreover, the GFP response vs DMSO in assay [2] was 117% (inactive); in [4], 78.1% (inactive). Besides, in assay [3], the percent response of DMSO control is 106% (inactive). In addition, the GFP response, % of DMSO in assay [5] is 91% (inactive). This compound also had a double positive events in assay [6] of 65.3%. In assay [6], the vesicle binding response is 165% (inactive). Further, the inhibition in [7] was 7.43% (inactive); in assay [11], -0.81% (inactive); in [15], 12% (inactive). The superoxide response (% of plate) in [8] was 118% (inactive). In assay [9], the aptamer binding inhibition is 4% (inactive). The response is 2.6% (inactive) in assay [10] and 15.2% (active) in assay [12]. In addition, in [13], the binding (% of control) was 102% (inactive). For the same compound, in assay [14], the efflux inhibition (fraction of control) is 0.01 (inactive). For the same compound, in assay [16], the differentiation response was 9.83% (inactive).

`COc1ccc2[nH]c(=O)c3c(c2c1)OC(C)(C)C=C3`: in assay [1], the percent of DMSO control GFP was 93.7% (inactive). Besides, the GFP response vs DMSO in [2] is 105% (inactive); in [4], 119% (inactive). In addition, the percent response of DMSO control in assay [3] is 89.1% (inactive). Further, the GFP response, % of DMSO in assay [5] is 95.1% (inactive). Moreover, the double positive events in assay [6] is 59.1%. The vesicle binding response in [6] is 88% (inactive). The inhibition was -3.16% (inactive) in assay [7], -1.86% (inactive) in assay [11] and 6% (inactive) in assay [15]. Further, the superoxide response (% of plate) in assay [8] is 99.1% (inactive). In addition, the aptamer binding inhibition in assay [9] was 4% (inactive). Besides, the response in [10] is 5.61% (inactive); in assay [12], 2.4% (inactive). Also, the binding (% of control) in assay [13] is 101% (inactive). In addition, the efflux inhibition (fraction of control) in [14] is 0.08 (inactive). The differentiation response in assay [16] is 8.8% (inactive).

`Cc1cn([C@H]2C=C[C@@H](CO)O2)c(=O)[nH]c1=O`: in assay [1], the percent of DMSO control GFP was 101% (inactive). Besides, the GFP response vs DMSO in assay [2] is 104% (inactive); in [4] it was 92% (inactive). Besides, the percent response of DMSO control in assay [3] is 94.2% (inactive). The GFP response, % of DMSO in assay [5] is 93.5% (inactive). In [6], this compound had a double positive events of 65.8%. Further, in assay [6], the vesicle binding response is 705% (inactive). For the same compound, the inhibition in [7] is 16.1% (inactive); in assay [11], -12% (inactive); in assay [15] it was 3% (inactive). The superoxide response (% of plate) in assay [8] was 94.6% (inactive). Besides, the aptamer binding inhibition in assay [9] was 3% (inactive). Further, the response is -6.71% (inactive) in assay [10] and 3.71% (inactive) in assay [12]. Besides, the binding (% of control) in assay [13] was 101% (inactive). For the same compound, in assay [14], the efflux inhibition (fraction of control) was 0.02 (inactive). The differentiation response in assay [16] was 1.22% (inactive).

Regarding `CCOC(=O)[C@H]1O[C@@H]1C(=O)N[C@@H](CC(C)C)C(=O)NCCC(C)C`, the percent of DMSO control GFP in [1] was 91.1% (inactive). Further, the values for the GFP response vs DMSO in [2] and in [4] were 135% (inactive) and 82.5% (inactive), respectively. Also, in assay [3], the percent response of DMSO control is 97.9% (inactive). The GFP response, % of DMSO in assay [5] is 91.7% (inactive). Also, the double positive events in assay [6] came to 55.3%. In assay [6], the vesicle binding response was 224% (inactive). In addition, the inhibition in assay [7] was 6.46% (inactive); in assay [11] it was -3.19% (inactive); in assay [15], 7% (inactive). In addition, in [8], the superoxide response (% of plate) is 97% (inactive). In [9], the aptamer binding inhibition is 3% (inactive). Also, the response in assay [10] is -8.75% (inactive); in assay [12], 6.36% (inactive). Further, the binding (% of control) in assay [13] is 106% (inactive). Also, the efflux inhibition (fraction of control) in assay [14] is 0.05 (inactive). For the same compound, the differentiation response in [16] was 0.82% (inactive).

As to `CC(C)(C)OC(=O)NCCC(=O)Oc1ccc2ccc(=O)oc2c1`, the percent of DMSO control GFP in [1] is 100% (inactive). Also, the GFP response vs DMSO in assay [2] is 91.9% (inactive); in assay [4] it was 76% (inactive). In addition, the percent response of DMSO control in assay [3] is 98.6% (inactive). The GFP response, % of DMSO in assay [5] was 84% (inactive). The compound further showed a double positive events in assay [6] of 56.1%. The vesicle binding response in assay [6] was 238% (inactive). The inhibition in [7] was -1.79% (inactive); in assay [11], 17.2% (inactive); in [15] it was 3% (inactive). Moreover, in [8], the superoxide response (% of plate) was 101% (inactive). Further, the aptamer binding inhibition in assay [9] was 4% (inactive). For the same compound, the response in assay [10] was 7.52% (inactive); in assay [12], 7.71% (inactive). Moreover, the binding (% of control) in assay [13] is 101% (inactive). In addition, the efflux inhibition (fraction of control) in assay [14] is 0.05 (inactive). For the same compound, the differentiation response in [16] was -12% (inactive).

Consider `COc1ccc(CCN(C)Cc2nc(Cc3ccc(OC)c(OC)c3)no2)cc1OC`, for which the percent of DMSO control GFP in assay [1] is 100% (inactive). Moreover, the GFP response vs DMSO in assay [2] is 105% (inactive); in assay [4], 109% (inactive). Besides, the percent response of DMSO control in assay [3] is 102% (inactive). Also, the GFP response, % of DMSO in [5] was 108% (inactive). The double positive events in assay [6] came to 62.5%. Also, the vesicle binding response in assay [6] was 222% (inactive). The inhibition in assay [7] was 15.1% (inactive); in [11] it was 2.64% (inactive); in assay [15] it was 1% (inactive). In addition, the superoxide response (% of plate) in assay [8] was 92.6% (inactive). In assay [9], the aptamer binding inhibition was 1% (inactive). Besides, the response in assay [10] was -13.9% (inactive); in assay [12], 8.73% (inactive). The binding (% of control) in [13] is 98.8% (inactive). The efflux inhibition (fraction of control) in [14] is 0 (inactive). Further, in assay [16], the differentiation response is 29.5% (inactive).

Regarding `CC1(C)CC(=O)c2cn3c(nc2C1)nc1ccccc13`, in assay [1], the percent of DMSO control GFP was 102% (inactive). For the same compound, the GFP response vs DMSO was 97.7% (inactive) in assay [2] and 99.1% (inactive) in [4]. Also, the percent response of DMSO control in assay [3] is 104% (inactive). In assay [5], the GFP response, % of DMSO is 102% (inactive). Besides, in assay [6], the double positive events is 55.9%. Moreover, the vesicle binding response in assay [6] was 104% (inactive). In addition, the inhibition in [7] was 9.63% (inactive); in assay [11], 17% (inactive); in assay [15] it was -6% (inactive). Further, in assay [8], the superoxide response (% of plate) is 107% (inactive). Also, the aptamer binding inhibition in assay [9] is -1% (inactive). The response was -25.5% (inactive) in assay [10] and 3.76% (inactive) in assay [12]. Also, the binding (% of control) in assay [13] is 103% (inactive). In assay [14], the efflux inhibition (fraction of control) is -0.12 (inactive). Further, the differentiation response in [16] was -6.03% (inactive).
